Bioassay records: PubChem BioAssay, Broad Institute
Wnt bcat act – Wnt/beta-catenin pathway activators, primary screen, cell-based, plate reader, single point; Wnt/beta-catenin reporter cell assay, activator; activation, % at 9.35 µM; hit rate 1.2% among 300,000; AID 743398, 2014; in the data active means activation above about 30%, passing the limit was not always enough; inconclusive means no clear call, values can overlap the other calls;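 further: 0% = neutral control wells and 100% = positive control wells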
esBAF inh – Bmi1 luciferase reporter increase in mESCs, primary screen, esBAF inhibitor project, mouse ES cells, Bmi1 luciferase knock-in, single point; AID 602393, 2012; hit rate 2% among 350,000; reporter increase, % at 12.5 µM; 24 h; 100% = twice the neutral-well signal; in the data active means activation above about 40%; inconclusive means no clear call, values can overlap the other calls;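 further: 0% = median of the plate's neutral control wells and 100% = double that signal; a rise in the Bmi1 reporter signal indicates esBAF inhibition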
EWS-Fli inh – EWS/Fli-driven NR0B1 reporter inhibitors, primary screen, A673 cells, NR0B1 luciferase, luminescence, MLPCN library; viability-normalised; inhibition, % at 12.6 µM; hit rate 0.67% among 350,000; AID 651661, 2012;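 active means mean inhibition of at least 50% after viability correction, with every replicate also passing that limit; inconclusive means mean reaches 50% but only one of two replicates passes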;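 further: firefly luciferase signal divided by Alamar Blue viability fluorescence both relative to DMSO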
PAX8 inh HTS – inhibitors of PAX8-driven TPO luciferase reporter, primary screen, RMG-I cells, single concentration. hit rate 1.2% among 360,000. inhibition, % at 12.6 µM. AID 652154, 2013. SteadyGlo, 24 h;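 active means mean replicate inhibition at least 60% with every replicate also reaching 60%; inconclusive means only one of the two criteria is met; inactive means mean below 60% and not all replicates reaching 60%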;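 further: luciferase light reporting Pax8 driven TPO promoter activity; plate controls were median of neutral control wells for no effect and mitoxantrone controls for full effect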
MITF TRPM1 inh – inhibitors of MITF-dependent TRPM1 promoter reporter, primary screen, cell-based, SK-MEL-5, single point, luciferase; SK-MEL-5 TRPM1 promoter luciferase, 24 h; AID 488899, 2010; inhibition, % at 12.5 µM; hit rate 0.83% among 330,000;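 active means mean inhibition across replicates of 60% or more, whatever share of single replicates reaches that level; inconclusive means some that reach 60%, reason not given; inactive means mean inhibition across replicates below 60%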
MITF act – activators of MITF-driven TRPM1 promoter reporter, primary screen, cell-based, SK-MEL-5, luciferase, single point; SK-MEL-5 TRPM1-promoter luciferase, 24 h; % of positive control, neutral wells = 0; activation, % at 12.5 µM; hit rate 0.75% among 300,000; AID 588334, 2011;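 active means mean activation of at least 80% with every replicate also reaching 80%; inconclusive means mean reaches 80% but some replicate falls short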;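 further: 0% = neutral control wells and 100% = parthenolide positive control wells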
DNA binding – DNA binders by acridine orange displacement, dose response, counter-screen for EWS/Fli inhibitor project, biochemical, fluorescence polarization, cherry-pick; AC35, µM (doses to about 68 µM), for the others: at the top dose activity change, negative = DNA binding; hit rate 2% among 640; salmon sperm DNA acridine orange fluorescence polarization; AID 720586, 2013; shares compounds with EWS-Fli inh;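 active means fitted curve reaches a 35% signal fall AC35 below twice the sample's top valid tested dose, actives reach about 48 µM in these data; inactive means the rest, including activity in the rising direction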;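 further: lower polarization ratio signals compound binding to DNA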
* hit, by the source's call; u = inconclusive; x = no result shown; ! = not confirmed by another sample. An excerpt weighted towards active compounds, which were near 4% of everything screened.

SMILES	Wnt bcat act	esBAF inh	EWS-Fli inh	PAX8 inh HTS	MITF TRPM1 inh	MITF act	DNA binding
COC(=O)c1ccc(Cn2cnc3c(cnn3-c3ccc(F)cc3)c2=O)o1	x	-5.9	x	x	12.1	-10.2	x
CC(C)(C)c1ccc(Oc2ccc(N)cn2)cc1	-6.3	x	71.3*	13.9	x	x	-13.6%
COC(=O)c1cccc(NC(=O)NC(=O)c2ccc(Cl)cc2)c1	23.7	-9.7	86.7*	-21.3	38.7	x	-7.3%
O=C(N/N=C/c1ccc(OCc2ccccc2)cc1)c1ccncc1	10.8	27.6	-18.9	-119.6	-30.3	39.0	x
COc1ccc(C2=Nn3c(nnc3-c3ccccc3OC)SC2)cc1OCC1CC1	-19.0	-18.8	61.9*	77.5*	52.0	-50.3	-14.2%
COc1ccc2c3c([nH]c2c1)[C@@H](CO)NCC31CN(C(=O)C2CCCC2)C1	x	x	-9.5	-6.0	x	x	x
COc1ccc(C=NNc2nc3ccccc3s2)cc1	-0.8	-55.2	65.6*	17.8	10.6	-7.6	-6.9%
C(=NNc1ccc2ccccc2n1)c1ccccn1	6.9	-79.6	84.1*	101.7*	x	x	2.6%
CC1(C)Oc2cc3oc(-c4cc(O)cc(O)c4)cc3cc2CC1O (stereo not drawn)	-18.3	-76.2	75.8*	x	50.3	-49.8	-1.2%
CCC(=O)Nc1ccc(-c2csc(C)n2)cc1	9.2	x	-25.0	-86.7	-40.5	38.6	x
COc1cccc(-c2nc(-c3ccc(C(=O)O)cc3)no2)c1	22.0	7.7	-69.7	-0.8	-4.0	5.9	x
CCCC[C@@H]1Cc2[nH][nH]c(=O)c2[C@H](c2ccc3ccccc3c2)O1	0.7	x	52.4*	-3.1	x	x	2.8%
COc1ccc(NC(=O)N(C)[C@H]2C[C@H]3c4[nH]c5ccccc5c4CCN3C(=O)[C@H]2CO)cc1	-1.8	6.6	53.2*	-7.9	x	x	-4.8%
CC1CCCN(c2ccc(C(=O)NCc3ccccc3)cn2)C1 (stereo not drawn)	4.0	34.2	-81.6	-62.2	-23.9	32.2	x
COCC(=O)Nc1ccc2c(c1)C(=O)N(C)C[C@H](OC)[C@@H](C)CN(Cc1cc(F)ccc1F)[C@H](C)CO2	x	1.1	1.0	-6.2	x	x	x
COc1ccc(-c2csc(NC(=O)C3=COCCO3)n2)c(OC)c1	8.8	x	-74.2	-141.1	-69.5	75.2	x
O=C(C[C@H]1CC[C@H]2[C@@H](COC[C@@H](O)CN2S(=O)(=O)c2cccc(Cl)c2)O1)Nc1ccccc1	x	3.4	-1.8	-7.8	x	x	x
CN(C)c1ncnc2c1ccn2C1OC(CO)C(O)C1O (stereo not drawn)	-10.2	-8.5	62.5*	u	3.9	-0.8	13.7%
O/N=C/c1ccc(OCc2ccccc2)c(Cl)c1	x	x	x	-277.5	-72.4	76.6	x
CC(C)c1ccc(NC(=O)COc2ccc(F)cc2C(=O)c2cnn(-c3ccccc3)c2)cc1	x	x	x	-127.6	-38.1	39.5	x
N#C[C@H]1[C@@H](c2ccc(-c3cccc(F)c3)cc2)[C@H](CO)N1C(=O)NC1CCCCC1	x	x	0.5	x	x	x	x
C/C=C/c1ccc([C@H]2[C@@H](CO)N3C(=O)CN(S(=O)(=O)c4cccc(F)c4)C[C@@H]23)cc1	x	x	52.0*	x	x	x	-1.6%
Oc1cccc(Nc2c3ccccc3nc3ccccc23)c1	9.2	3.1	26.0	-24.6	35.2	-34.2	x
C(=N\Nc1nc2ccccc2s1)/c1ccccn1	-12.1	x	79.9*	88.0*	x	x	-5.5%
C[C@H]1CN([C@@H](C)CO)C(=O)Cc2cc(NC(=O)CCCCCC(=O)Nc3ccccc3N)ccc2O[C@H]1CN(C)Cc1ccc(Cl)c(Cl)c1	x	-19.6	50.5*	52.9	x	x	-6.7%
SMILES	Wnt bcat act	esBAF inh	EWS-Fli inh	PAX8 inh HTS	MITF TRPM1 inh	MITF act	DNA binding
COc1ccc2c3c(n(C)c2c1)[C@H](CO)N(C(=O)NC(C)C)CC31CN(C(C)=O)C1	x	x	0.0	-22.2	x	x	x
CCN1/C(=C/C=C/c2oc3ccc(-c4ccccc4)cc3[n+]2CC)Oc2ccc(-c3ccccc3)cc21	-7.9	-85.4	90.5*	97.7*	101.7*	-101.4	22.4µM*
O=C(NCc1cccnc1)C1Cc2c(-c3ccc(Cl)cc3)ccnc2O1 (stereo not drawn)	-1.3	-7.8	52.2*	28.6	x	x	-2.6%
O=C(NC(=O)c1ccccc1)Nc1ccccc1	35.5*	-50.3	55.8*	-6.8	-1.4	2.7	-13.0%
COc1ccc(OC)c(-c2nnc3n2N=C(c2ccc(OC)c(OC4CCCC4)c2)CS3)c1	-9.2	-5.5	52.2*	88.6*	77.7*	-76.4	-12.8%
Nc1nnc(SCc2ccc([N+](=O)[O-])cc2)s1	-0.1	x	-11.5	-12.3	-1.7	4.4	x
CCOC(=O)c1c2c3c(cccc3n(C)c1=O)C(=O)c1ccccc1-2	1.4	7.9	2.8	7.8	-11.7	x	x
O=C(C[C@@H]1C[C@@H]2c3cc(NC(=O)c4cccnc4)ccc3O[C@@H]2[C@@H](CO)O1)NCc1ccncc1	x	-0.2	3.6	x	x	x	x
Nc1ccc(S(=O)(=O)NN=CC=Cc2ccccc2[N+](=O)[O-])cc1	-3.8	2.6	12.1	32.4	12.3	-9.5	x
BrC(=C\c1ccccc1)/C=N/n1cnnc1	24.6	x	67.5*	95.3*	82.6*	-80.7	-8.0%
Cc1c(Cl)cnc(NC(=O)COC(=O)c2ccc3ncsc3c2)c1Cl	-14.8	-54.0	62.2*	22.5	26.8	-25.9	-11.7%
C=CC[n+]1c(-c2ccc(C)cc2)csc1Nc1ccc(NC(C)=O)cc1	-1.5	x	62.2*	8.1	80.9*	-79.7	-5.7%
O=C(NCc1ccc(F)cc1)N1[C@H]2CC[C@@H]1C=C(c1ccc(F)cc1OCc1ccccc1)C2	-3.8	-10.4	53.9*	-22.4	x	x	-9.2%
